Records with an inconclusive call do not appear. The source made the active and inactive calls. Calls follow the shape of the dose curve; as a rule, active = well fitted activation curve with a large enough effect; inconclusive = small, poorly fitted or top-dose-only effect; inactive = no such curve, though single readings can be large or run the other way.
Potency is read from the fitted curve at half-maximal effect.

The nature of this test: qHTS for small molecules that induce genotoxicity in ELG1 expressing cells: Confirmatory Assay for Cherry-picked Compounds. Also: nearly all actives have a fitted effect of over 35% in size. Conditions: ELG1-luciferase reporter cells, luminescence, 16 h; series mostly up to 46.1 µM. The procedure, abridged: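 Activation readout: ONE-Glo luciferase signal from ELG1 reporter cells, 2,000 per well, after 16 hr compound incubation at 37 C. Increased ELG1-driven luminescence reflects genetic stress.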
For `Cc1cc(C(=O)COC(=O)C23CC4CC(CC(O)(C4)C2)C3)c(C)n1C`, the Potency was 14.1 µM (active).
The figure for `CN(C)c1cccc(-c2ccnc(N3CCC(C(N)=O)CC3)n2)c1` is 0.5 µM (active).
For the molecule `Cc1cc(C(=O)COC(=O)c2cccnc2Cl)c(C)n1C`, the Potency is 0.706 µM (active).
As to `CC(=O)N(C)c1ccc(/C=C2\C=Cc3ccccc32)cc1`, the Potency is 0.561 µM (active).
Consider `O=C(Nn1c(SCc2ccc([N+](=O)[O-])cc2)nc2ccccc2c1=O)c1ccc(F)cc1`, for which the Potency is 5 µM (active).
The figure for `CC(=O)Nc1ccc(SCC(=O)c2cc(C)n(Cc3cccs3)c2C)cc1` is 1.12 µM (active); for `Nc1ccc2cccnc2c1` it is 1.77 µM (active); for `COc1ccccc1/C=C/c1nc2ccccc2s1` it is 3.97 µM (active).
The value for `C=CCn1c(C)cc(C(=O)COC(=O)c2n[nH]c(=O)c3ccccc23)c1C` was 2.81 µM (active); that for `CCOC(=O)c1cc(-c2cc(OC)c(OC)c(OC)c2)nc2c1c(=O)[nH]c(=O)n2Cc1ccccc1` was 25 µM (active).
The figure for `CCCC(=O)Oc1ccc2[nH]c(C(=O)c3cc4ccccc4[nH]3)cc2c1` is 6.28 µM (active).
As to `CC(=O)c1c(C)[nH]c(C(=O)Nc2cccc(S(=O)(=O)N3CCCC3)c2)c1C`, the Potency is 15.8 µM (active).
The figure for `Cc1ccc2nc(-c3ccc(C)c(NC(=O)COc4ccc(Br)cc4)c3)oc2c1` is 2.5 µM (active).
Turning to `CC(=O)c1cc(F)ccc1OCC(=O)Nc1ccc2c(c1)OCO2`, the Potency is 6.28 µM (active).
The value for `O=C(Nc1cc(Cl)ccc1Cl)c1ccc(OC(=O)c2ccco2)cc1` was “inactive”; that for `CCc1ccc(OCC(=O)Nc2ccc(-c3nc4ccccc4o3)c(O)c2)cc1` was 14.1 µM (active).

The values are drawn from PubChem BioAssay AID720565 (National Center for Advancing Translational Sciences (NCATS), 2013).
